Source: PubChem
Sampled rows, rich in hits. Any-hit rate of the full collection: about 18%.
DT40 TDP1 no CPT – qHTS for Inhibitors of human tyrosyl-DNA phosphodiesterase 1 (TDP1): qHTS in cells in absence of CPT; Potency, µM (top dose mostly 46.2 µM), for inactives: at the highest dose activity change, negative = growth inhibition, most hits filed as inhibitors; 15% of 420,000 active; AID 686978, 2013; DT40 Tdp1-/- hTDP1 cells, no CPT, ATP luminescence, 48 h; also: potency is read from the fitted curve at half-maximal effect; % is scaled to controls: 0 for no effect and ±100 for the full control effect; nearly all actives have a fitted effect of over 55% in size
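Growth of hTDP1-complemented DT40 Tdp1-knockout cells is measured by ATP luminescence after at least 48 hr compound exposure at 37 °C, with DMSO substituting for the 20 nM CPT used in the parallel screen.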
HepG2 viability – counter-screen for TGF-b inhibitors: cytotoxicity in HepG2 cells; HepG2 CAGA-GFP viability, ATP luminescence, 18 h; Potency, µM (highest dose often 46.1 µM), without a hit: at the highest dose activity change, negative = cytotoxicity, actives largely listed as cytotoxic; 0.76% of 410,000 active; also: potency is read from the fitted curve at half-maximal effect
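HepG2 CAGA-GFP cells (1000/well, DMEM with 1% FBS) received compound, then TGF-beta at 500 pg/mL final, and were incubated 18 hours at 37 degrees C. Viability was read by CellTiter-Glo luminescence. Media-only wells were set as complete cell-killing and DMSO as no toxicity.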
DT40 TDP1 CPT – growth inhibition of DT40 Tdp1-/-;hTDP1 cells with camptothecin (screen for TDP1 inhibitors). Potency, µM (top dose mostly 46.2 µM), for the others: at the top dose activity change, negative = growth inhibition, actives largely listed as inhibitors. 12% of 420,000 active. chicken DT40 Tdp1-/-;hTDP1 cells + 20 nM CPT, ATP luminescence, 48 h. AID 686979; also: potency is read from the fitted curve at half-maximal effect; % is scaled to controls: 0 for no effect and ±100 for the full control effect; nearly all actives have a fitted effect of over 55% in size
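Cell growth measured by CellTiter-Glo luminescence after a minimum 48 h, 37 C compound exposure with 20 nM CPT in Tdp1-knockout DT40 cells stably expressing hTDP1, seeded 400/well; qHTS titration format.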
TDP1 inh – blocks human tyrosyl-DNA phosphodiesterase 1; Q9NUW8; recombinant TDP1, AlphaScreen DNA substrate cleavage; Potency, µM (highest dose often 130 µM), for the others: at the top dose activity change, negative = inhibition, most hits filed as inhibitors; 0.28% of 350,000 active; AID 485290; also: potency is read from the fitted curve at half-maximal effect; % is scaled to controls: 0 for no effect and ±100 for the full control effect; nearly all actives have a fitted effect of over 40% in size
Target sequence (Q9NUW8 whole entry, looked up): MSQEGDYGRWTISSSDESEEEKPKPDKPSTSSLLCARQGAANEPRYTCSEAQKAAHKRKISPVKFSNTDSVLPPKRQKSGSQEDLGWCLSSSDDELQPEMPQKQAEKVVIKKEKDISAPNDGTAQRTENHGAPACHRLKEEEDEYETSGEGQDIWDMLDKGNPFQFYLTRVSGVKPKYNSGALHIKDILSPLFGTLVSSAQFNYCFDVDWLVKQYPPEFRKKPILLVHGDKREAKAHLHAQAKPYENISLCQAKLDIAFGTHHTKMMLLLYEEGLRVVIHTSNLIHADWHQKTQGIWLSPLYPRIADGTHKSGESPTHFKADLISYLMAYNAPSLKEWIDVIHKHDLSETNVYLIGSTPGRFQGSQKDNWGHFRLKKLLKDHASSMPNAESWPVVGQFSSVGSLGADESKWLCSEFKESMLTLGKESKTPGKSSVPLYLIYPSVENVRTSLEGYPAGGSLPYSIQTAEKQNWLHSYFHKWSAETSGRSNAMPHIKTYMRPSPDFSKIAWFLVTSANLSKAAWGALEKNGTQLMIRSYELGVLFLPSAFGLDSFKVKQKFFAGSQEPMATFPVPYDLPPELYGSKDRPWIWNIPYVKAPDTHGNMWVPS
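AlphaScreen read-out: signal falls as enzyme removes the 3' tyrosine-FITC from a 5'-biotinylated DNA oligo (15 nM, 5 min, RT). Enzyme was E. coli-made recombinant Tdp1 at 1 nM, exposed to compound for 15 min beforehand; beads 10 ug/ml, 10 min.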
IL-1B inflam inh – blocks inflammasome-driven IL-1 beta release; 4.7% of 360,000 active; activity change, % at 57.5 µM; THP-1 LPS/ATP IL-1B secretion, AlphaLISA, 16 h; hits give low values; in the data active = activity change below about -50%; inconclusive = mostly about -30% to -49%; also: % is scaled to controls: 0 for no effect and ±100 for the full control effect
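Secreted IL-1B measured by AlphaLISA bead assay after 16 h compound exposure of THP-1 cells; compounds (final up to 57.5 uM) added 1 h before LPS (250 ng/mL) and ATP (1.25 mM) stimulation; lower signal means less secretion.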
TGFb SMAD3 inh – inhibitors of TGF-b signaling; Potency, µM (series often up to 46.1 µM), for the others: at the highest dose activity, negative = inhibition, actives largely listed as inhibitors; 1.2% of 410,000 active; AID 588855; HepG2 CAGA-GFP TGF-b/SMAD3 reporter, GFP fluorescence, 18 h; TGF-beta stimulated, 500 pg/mL final; also: potency is read from the fitted curve at half-maximal effect; % is scaled to controls: 0 for no effect and ±100 for the full control effect; nearly all actives have a fitted effect of over 65% in size
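HEPG2 CAGA-GFP, 1000 cells/well; 2 h settle, 37 C; cpd via pin tool; TGF-b 500 pg/mL final; 18 h, 37 C; GFP imaging ex488/em500-530; %Activity normalised to -TGF-b and +DMSO controls; CRC fit, curve class.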
Starred values were filed as active, the others as inactive; ? = inconclusive; . = no result given; [ ] = another dose, or the depositor's remark. Unless noted, calls follow the shape of the dose curve; as a rule, active = well fitted curve in the direction sought with a large enough effect; inconclusive = small, poorly fitted or top-dose-only effect, or another doubt; inactive = no such curve, though single readings can be large; an effect the other way counts as inactive or inconclusive.

SMILES | DT40 TDP1 no CPT | HepG2 viability | DT40 TDP1 CPT | TDP1 inh | IL-1B inflam inh | TGFb SMAD3 inh
Cc1cc(-n2c(C)nc3ccccc3c2=O)ccc1NC(=O)c1ccc([N+](=O)[O-])cc1 | ? | -4% | ? | -3% | . | -13%
CC(C)=NNc1nc2c(c(=O)n(C)c(=O)n2C)n1CCc1ccccc1 | -29% | 1% | ? | 8% | -3 | -17%
O=C1CCc2cc(S(=O)(=O)NC(C(=O)Nc3cccc(F)c3)c3ccccc3)ccc2N1 (centres undefined) | ? | -26% | ? | 8% | . | ?
CCCN(C(=O)c1cccc(-n2cccc2)c1)c1c(N)n(Cc2ccccc2)c(=O)[nH]c1=O | -6% | -2% | -9% | 45µM* | -10 | -1%
Cc1nc(Cl)sc1C(=O)Nc1cccc(Cl)c1C | ? | -21% | ? | 0% | -96* | 14%
COc1ccc(CCNC(=O)c2c(O)nc3cc(C)ccn3c2=O)cc1OC | -30% | -2% | -7% | -4% | . | 11%
Cc1cccc(C)c1OCc1nc2c3cnn(-c4cccc(F)c4)c3ncn2n1 | 16µM* | -3% | 18µM* | 4% | . | -9%
CNc1cc2c(cc1S(=O)(=O)Nc1ccc(C)c(C)c1)CCC(=O)N2 | . | . | . | 2% | . | .
Cc1ccccc1CN1CCc2nnc(C(C)NC(=O)c3cc(F)ccc3F)n2CC1 (centres undefined) | 0% | . | 17% | . | . | .
O=C(CSc1n[nH]c(-c2ccccc2Cl)n1)N1CCN(c2ccccc2F)CC1 | ? | -22% | -22% | 5% | . | ?
O=C(c1ccc(F)cc1)c1cn(Cc2ccccc2F)c2cc3c(cc2c1=O)OCCO3 | 21µM* | -40% | ? | 6% | . | ?
N#Cc1c(NC(=O)c2cc(C3CC3)on2)sc2c1CCC2 | 12µM* | 1% | 10µM* | -7% | 37 | 2%
COc1ccc2c(c1OC)C(=O)OC2Nc1nc(-c2cc3ccccc3oc2=O)cs1 (centres undefined) | ? | -65% | -2% | 0% | -15 | 14%
CC(=O)Nc1nonc1-c1nnc(SCC(=O)Nc2c(C)cccc2C)n1-c1ccccc1 | -29% | -41% | ? | 5% | . | -24%
Cc1c(C(=O)Nc2ccc(C(C)C)cc2)sc2nc3n(c(=O)c12)CCC3 | 21µM* | -25% | 16µM* | 3% | . | 144%
Cc1ccccc1NC(=S)NC(=O)COc1ccccc1C | 4% | 1% | 6% | -10% | 2 | -9%
CN1/C(=C/C=C(/C#N)C(N)=O)C(C)(C)c2ccccc21 | 3.3µM* | 9% | 2.6µM* | 2% | -7 | -10%
COc1ccc2c(c1OC)C(=O)N1c3ccccc3C(=O)N(c3ccccc3)C21 (centres undefined) | 9.2µM* | 2% | 12µM* | 9% | -12 | 18%
Cc1cccc(N2CCN(C(=O)CCNS(=O)(=O)c3ccc4c(c3)CCN4C(=O)C3CC3)CC2)c1C | 18µM* | -22% | 18µM* | 2% | . | -30%
Cc1cccc2nc(-c3cccnc3)c(Nc3ccc(C(C)C)cc3)n12 | 16µM* | -33% | ? | 0% | . | ?
CCN(Cc1ccncc1)C(=O)c1ccccc1NS(=O)(=O)c1ccc(F)cc1 | -9% | 17% | 11% | 0% | 26 | 4%
Cc1ccc(C)c(S(=O)(=O)N2CCN(C(=O)C3CC3C)CC2)c1 (centres undefined) | -28% | -10% | -12% | . | -3 | 4%
Cc1cc(=O)oc2cc(OCC(=O)NCCc3ccccc3)ccc12 | 2% | -8% | -1% | . | 7 | -7%
Cc1ccc(C)c(N2CCN(Cc3csc(C)c3)CC2)c1 | 23µM* | -33% | ? | 3% | . | -32%
CN(C(=O)/C=C/c1ccccc1)C1CCCCC1 | -22% | 11µM* | -2% | . | -51* | -11%
CCOc1cc(CNc2ccc(O)cc2)cc(Cl)c1OCc1ccccc1 | 16µM* | -95% | 21µM* | 4% | . | ?
